Bioassay records as filed in PubChem.
Shn3 3UTR inh: reduction of Shn3 3'UTR firefly luciferase signal, primary screen, Schnurri-3 inhibitor project, cell-based, Clone20 osteoblasts, set 2. Clone20 osteoblast Shn3 3'UTR firefly luciferase, 24 h. inhibition, % at 12.5 µM. actives 0.52% (n = 360,000). AID 588674, 2011;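 active = mean inhibition of at least 75% with every replicate also reaching 75%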;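 note: 0% = median of neutral control wells and 100% = pilot-screen positive control compound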
697 NFkB inh: inhibitors of PMA/ionomycin-induced NF-kB reporter, 697 cells, primary screen, B-cell NF-kB inhibitor project, cell-based, luminescence, uHTS; 697 B-cell NF-kB luciferase reporter, 16 h; inhibition, % at 4 µM; actives 0.33% (n = 330,000); AID 435022, 2010; in the data active = inhibition above about 35%
MITF TRPM1 inh: inhibitors of MITF-dependent TRPM1 promoter reporter, primary screen, cell-based, SK-MEL-5, single point, luciferase; actives 0.83% (n = 330,000); SK-MEL-5 TRPM1 promoter luciferase, 24 h; inhibition, % at 12.5 µM; AID 488899, 2010;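 active = mean inhibition across replicates of 60% or more, whatever share of single replicates reaches that level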
LMP1 NFkB inh: EBV LMP1-driven NF-kappaB luciferase reporter inhibitors, primary screen, cell-based, luminescence, single point | actives 0.69% (n = 350,000) | LMP1-induced NF-kappaB luciferase reporter cells | inhibition, % at 12.5 µM; in the data active = inhibition above about 41%;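 note: 0% = neutral control wells and 100% = reference inhibitor control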
Gli-Sufu antag: Gli-Sufu pathway antagonists, primary screen, luciferase luminescence, Sufu-KO-LIGHT cells, uHTS; Sufu-KO-LIGHT fibroblasts, Gli luciferase reporter luminescence; inhibition, % at 5 µM; actives 0.74% (n = 340,000); AID 588413, 2011;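 active = inhibition above about 55%, limit read from the data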;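 note: 0% = DMSO-treated cells and 100% = wells with medium but no cells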
Jurkat NFkB inh: inhibitors of induced NF-kB luciferase reporter, primary screen, TCR NF-kB activation inhibitor project, cell-based, luminescence, uHTS | AID 435003, 2010 | Jurkat, PMA/ionomycin-induced NF-kB luciferase reporter | inhibition, % at 4 µM | actives 0.53% (n = 330,000); in the data active = inhibition above about 50%
697 NFkB conf: PMA/ionomycin-induced NF-kB reporter inhibitors, 697 retest, confirmation, B-cell NF-kB inhibitor project, cell-based, luminescence, single concentration | shares compounds with 697 NFkB inh | 697 B-cell NF-kB luciferase, 16 h | inhibition, % at 4 µM | actives 35% (n = 2,000); in the data active = inhibition mostly above about 28%, no sharp cut-off; inactive = mostly below about 22%
* = called active by the depositor; i = inactive; x = no result shown. This is a sample that favours compounds with a hit; in the whole collection about 2.3% have one here.

SMILES | Shn3 3UTR inh | 697 NFkB inh | MITF TRPM1 inh | LMP1 NFkB inh | Gli-Sufu antag | Jurkat NFkB inh | 697 NFkB conf
COC(=O)C1C2CC3c4[nH]c5cc(OC)ccc5c4CCN3CC2CC(OC(=O)CC(C)=O)C1OC (stereo not drawn) | 7 | x | 1 | 4 | 4 | x | x
CC[n+]1c(/C=C/c2cc([N+](=O)[O-])ccc2O)ccc2ccccc21 | -26 | -13 | -13 | 6 | 4 | -21 | x
O=C(Nc1ccc(/C=C/c2nc3ccccc3o2)cc1)c1cccc(C(F)(F)F)c1 | -15 | -327 | -7 | -38 | -5 | -2 | -215
CCOC(=O)c1nc(Nc2cc(Cl)ccc2OC)c2ccccc2n1 | -3 | 17 | 16 | 21 | -1 | 3 | x
CN(Cc1ccc(Cl)cc1Cl)C(=O)C1CSC2(C)CCC(=O)N12 (stereo not drawn) | 4 | x | x | -2 | x | x | x
COc1ccc(NC(=O)C2CCOC(C)(C)C2)cc1 (stereo not drawn) | 3 | 10 | x | x | -15 | 17 | x
O=C(Nc1cccc(-c2nc3cccnc3s2)c1)c1ccco1 | -29 | -72 | -40 | -4 | -18 | -16 | x
C/C(=N\NC(=O)c1ccncc1)c1ccc(N2CCOCC2)cc1 | -18 | 0 | -5 | -3 | -5 | 0 | x
CC(C)CNc1oc(-c2ccco2)nc1C#N | 6 | -4 | 3 | 1 | -12 | -6 | x
Cc1c(CC(=O)NCCCCCC(=O)O)c(=O)oc2cc3c(cc12)CCC(C)(C)O3 | -6 | 11 | -4 | 4 | -42 | -6 | x
Cc1ccc(C(=O)N/N=C/c2nc3ccccc3n2C)cc1 | 1 | 39* | -33 | 12 | -14 | -15 | 20
Cc1nc2cc(-c3ccccc3)nn2c(C)c1CCC(=O)NCc1ccco1 | 12 | 46* | 32 | 3 | 11 | 2 | 37*
Clc1ccc(-c2nc3nc4ccccc4nc3n2Cc2ccco2)cc1 | -79 | -418 | -28 | -28 | -3 | -103 | -368
Fc1cccc(/C=N/Nc2ccc3ccccc3n2)c1 | -14 | -282 | 15 | -21 | -133 | -90 | -263
Nc1cccc(-c2csc(-n3ncc(C(=O)O)c3C(F)(F)F)n2)c1 | 2 | 20 | 13 | -3 | 0 | -3 | x
O=C(NCc1ccco1)C12CN(Cc3ccccc3)CC1C(c1ccc([N+](=O)[O-])cc1)=NO2 (stereo not drawn) | -24 | 25 | 7 | 1 | 1 | -2 | x
Cc1ccc(OP(=O)(Nc2c(C)n(C)n(-c3ccccc3)c2=O)Oc2ccc(C)cc2)cc1 | -4 | -1 | 8 | -9 | 9 | -1 | x
Cc1ccc(/C=C2/Sc3ccccc3N(CC(=O)NCC3CCCO3)C2=O)cc1 (stereo not drawn) | -15 | -17 | -25 | 11 | -7 | -11 | x
C[C@H]1C=CC(=O)O[C@H]1c1ccccc1 | -29 | 46* | 4 | 0 | -22 | 44 | 9
COc1ccc(-c2noc(N3CCC(C(=O)Nc4ccccc4Cl)CC3)n2)cc1 | 16 | 39* | x | 7 | 5 | 20 | 19
CC(C)(CNC(=O)COc1ccccc1Cc1ccccc1)N1CCOCC1 | 11 | -4 | -8 | -15 | -2 | 3 | x
Cn1c(=O)n(CCC(=O)O)c2ccccc21 | 7 | -51 | 2 | -3 | 0 | -10 | x
COc1ccc(/C=C2\SC(=S)N(CCCC(=O)Nc3ccc(O)cc3)C2=O)cc1 | 9 | 69* | 6 | 4 | 39 | -5 | 75*
c1ccc(-c2nc3cc4ccccc4cc3[nH]2)nc1 | 17 | -272 | 27 | 16 | -122 | -59 | -315
CCN(CC)CCCNc1nc(-c2ccccc2)nc2ccccc12 | -9 | -4 | -8 | -20 | 1 | -7 | x
Cc1[nH]c2ccc(C(=O)N3CCN(c4ccccc4Cl)CC3)cc2c1C | -5 | -12 | -1 | 1 | -4 | 8 | x
